A short description of assay [1]: inhibitors of TNFa-induced NFkB p65 translocation, primary screen, imaging, HUVEC, MLSMR starter and 10KST1 sets (AID 438;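 active = inhibition above 20% together with a positive visual image hit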;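 note: compound added about 3h40 before a 20 min TNFalpha stimulation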;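 for inhibition: signal is the nuclear over cytoplasmic p65 intensity ratio per well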). As to conditions: HUVEC TNFa-induced p65 nuclear translocation; cell count: measured here: nuclei count (cytotoxicity indicator), at 2.08 µM; inhibition: at 2 µM, stronger effect = higher value, 0% TNFa-plus-vehicle, 100% no-TNFa wells.
Assay [2] is described as follows: reduction of polyQ htt aggregates in cells – imaging, exon1htt(103Q)mCFP cells, high-content imaging, primary screen (AID 483;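 active = visual image review flags a hit and inhibition of aggregation exceeds 20%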;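 note: compound exposure lasted 3 days before fixation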;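 for nuclei count: percent of the per-plate median nuclei count of sample wells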). Particulars: exon1htt(103Q)mCFP cell line, aggregate imaging, at 2 µM; inhibition of aggregation: stronger effect = higher value; nuclei count: measured here: cell count, toxicity.
A short description of assay [3]: endothelial E-selectin expression blockers – imaging, HUVEC, immunofluorescence, MLSMR starter and 10KST1 sets, primary screen (AID 487;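 active = visually confirmed hit in the image check and inhibition above 20%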;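 for inhibition: signal is fraction of cell area covered by stained E-selectin grains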;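 for nuclei count: 100% = median nuclei count of all wells on the same plate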). As to conditions: HUVEC TNFalpha-induced E-selectin immunofluorescence imaging, at 2 µM; inhibition: stronger effect = higher value; nuclei count: measured here: cell number, toxicity.
The nature of assay [4]: Primary imaging screen for DUSP6 inhibitors that restore phospho-Erk in transfected HeLa cells, chemical complementation (AID 609;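 active = compounds giving at least 50% inhibition in the cell-based MKP-3 phosphatase rescue imaging test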;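 for inhibition: phospho-Erk level distribution per well compared with pooled transfected vehicle control wells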). Particulars: HeLa MKP-3 transfected, phospho-Erk imaging KS statistic, at 10 µM, cells stimulated with TPA for 15 min.
For assay [5], the target named is Dual specificity protein phosphatase 6 (Homo sapiens) (UniProt Q16828). Described as above. As to conditions: HeLa MKP-3 transfected, phospho-Erk imaging KS statistic; at 10 µM; stronger effect = higher value; cells stimulated with TPA for 15 min.
Assay [6] deals with Voltage-gated potassium channel subunit beta-2 (Rattus norvegicus) (UniProt P62483). The experiment in a line: inhibitors of rat Kvbeta2 reductase activity – biochemical, NADPH fluorescence, primary screen (AID 622;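 active = fluorescence slope higher than the sample average by over 3 SD, cut at about -0.22 in these data, passing the limit was not always enough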;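 note: slope of raw intensity against log time taken from 70 to 1610 s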). As to conditions: recombinant KvBeta, 4-cyanobenzaldehyde reduction, at 10 µM, stronger effect = higher value.
Assay [7] shares this target. As to the kind of experiment: enhancers of rat Kvbeta2 NADPH turnover – biochemical, NADPH fluorescence, primary screen (AID 623;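 active = NADPH fluorescence slope more negative than the mean of all samples by about 3 SD, 99.7% confidence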;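 note: fluorescence intensity change per second fitted from 20 to 320 s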). As to conditions: Recombinant KvBeta, NADPH fluorescence decrease slope, 10 min; at 10 µM; stronger effect = lower value.
In assay [8] the target is Alpha-2C adrenergic receptor (Homo sapiens) (UniProt P18825). The experiment in a line: compounds altering alpha2C-coupled GIRK flux – cell-based, HEK293 alpha2C/GIRK1/2, thallium flux, primary screen (AID 624;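 active = fluorescence slope after compound addition differing from the mean of all screened samples at 99.7% confidence, in either direction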;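 note: slope of fluorescence ratio to pre-addition baseline per second over 15 to 24 s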). Particulars: thallium flux BTC fluorescence, at 10 µM, actives lie on both sides.
Assay [9] has as its target Muscarinic acetylcholine receptor M4 (Homo sapiens) (UniProt P08173). The experiment in a line: M4-linked GIRK flux change, two-sided – cell-based, HEK293 M4/GIRK, thallium flux, BTC-AM, M4 allosteric agonist project, primary screen (AID 625;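 active = fluorescence slope after compound addition differing from the mean of all tested samples at 99.7% confidence, mostly higher but some lower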;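 note: thallium influx through GIRK channels coupled to M4 in HEK293 cells with BTC-AM dye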). Particulars: at 10 µM, actives lie on both sides.
A short description of assay [10]: inhibitors of larval lipid processing in zebrafish, primary screen, whole organism, PED6 fluorescence, gall bladder and intestine (AID 686;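 active = a full or partial loss of lipid-probe fluorescence in the fish gall bladder, intestine or both, judged by eye; inactive = no fluorescence loss, or compound toxic to the fish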;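 note: larvae 5 to 7 days old with five fish per well; signal comes from phospholipase A2 cleavage of quenched PED6 carried via bile; overnight exposure to compound and PED6 before scoring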). Particulars: Zebrafish larvae PED6 lipid processing, fluorescence scoring; screened at 20 µM (by protocol).
A short description of assay [11]: loss of swimming-algae plug formation – whole organism, Chlamydomonas reinhardtii, WT vs cilia-less mutant, absorbance, 96-well, primary screen (AID 463189).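 Note: 0% = wild type cc124 cells in DMSO and 100% = ciliumless bld1 mutant cells.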 Particulars: Chlamydomonas reinhardtii gravitaxis, OD600 absorbance, 2 days; at 10 µM; stronger effect = higher value.
Assay [12] is described as follows: blockers of RIG-like receptor reporter activation – cell-based, Sendai virus stimulus, luciferase, 10K MLSCN set, TLR/RLR signaling modifier project, primary screen (AID 602276;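 active = inhibition at or above 50% at 10 µM; inactive = inhibition below 50%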;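 note: firefly luciferase from ISG56 promoter only with Renilla not read in this screen; 0% = Sendai virus plus DMSO and 100% = medium plus DMSO without virus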). As to conditions: HEK293 RL24 IRF3 luciferase reporter, at 10 µM, stronger effect = higher value.
Assay [13] is described as follows: TLR3 IRF3 reporter activation blockers – cell-based, poly I:C stimulus, luciferase, 10K MLSCN set, primary screen (AID 602277;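 active = inhibition of the reporter signal at or above 50%; inactive = inhibition below 50%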). Particulars: HEK293-TLR3 RL24 IRF3 luciferase reporter, at 10 µM, stronger effect = higher value.
Setting [14] is: measured here: cell density z-score.
[15] abbreviates: measured here: nuclear c-Myc green intensity z-score.
The mark [16] stands for this setting: measured here: nuclear pErk red intensity z-score, stronger effect = higher value.

Each structure is given as a SMILES string. Values joined by “and” are separate entries in the source; they are usually repeats but may differ in a detail not shown here. Equal values may be shown once. Active and inactive are the calls of the source.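 Rule for the calls, unless noted: active = inhibition at or above 50% relative to wild type and mutant plate controls; inactive = inhibition below 50%.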

Voltage-gated potassium channel subunit beta-2 (Rattus norvegicus), sequence (P62483 whole entry, looked up): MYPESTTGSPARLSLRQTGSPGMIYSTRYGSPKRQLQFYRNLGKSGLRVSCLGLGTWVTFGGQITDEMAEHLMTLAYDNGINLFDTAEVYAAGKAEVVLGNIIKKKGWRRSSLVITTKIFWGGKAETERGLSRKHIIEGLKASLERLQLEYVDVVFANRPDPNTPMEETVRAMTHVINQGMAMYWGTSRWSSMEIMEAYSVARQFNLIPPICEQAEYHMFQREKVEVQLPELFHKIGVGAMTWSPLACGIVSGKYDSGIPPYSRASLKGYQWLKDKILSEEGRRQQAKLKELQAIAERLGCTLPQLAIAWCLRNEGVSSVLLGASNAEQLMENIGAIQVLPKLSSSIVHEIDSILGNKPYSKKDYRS
Muscarinic acetylcholine receptor M4 (Homo sapiens), sequence (P08173 whole entry, looked up): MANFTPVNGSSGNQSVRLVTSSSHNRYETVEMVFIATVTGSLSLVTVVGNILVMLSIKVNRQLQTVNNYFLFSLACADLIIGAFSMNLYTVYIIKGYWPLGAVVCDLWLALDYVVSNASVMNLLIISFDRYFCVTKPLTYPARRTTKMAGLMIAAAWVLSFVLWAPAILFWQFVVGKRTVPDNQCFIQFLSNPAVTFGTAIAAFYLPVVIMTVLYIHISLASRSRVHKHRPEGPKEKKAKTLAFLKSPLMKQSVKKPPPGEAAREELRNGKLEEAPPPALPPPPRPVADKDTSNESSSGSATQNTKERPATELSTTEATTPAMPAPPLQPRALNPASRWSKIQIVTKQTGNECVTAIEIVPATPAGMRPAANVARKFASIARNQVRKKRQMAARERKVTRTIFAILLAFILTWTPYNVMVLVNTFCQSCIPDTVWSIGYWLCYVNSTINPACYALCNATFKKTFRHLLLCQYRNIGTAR
Dual specificity protein phosphatase 6 (Homo sapiens), sequence (Q16828 whole entry, looked up): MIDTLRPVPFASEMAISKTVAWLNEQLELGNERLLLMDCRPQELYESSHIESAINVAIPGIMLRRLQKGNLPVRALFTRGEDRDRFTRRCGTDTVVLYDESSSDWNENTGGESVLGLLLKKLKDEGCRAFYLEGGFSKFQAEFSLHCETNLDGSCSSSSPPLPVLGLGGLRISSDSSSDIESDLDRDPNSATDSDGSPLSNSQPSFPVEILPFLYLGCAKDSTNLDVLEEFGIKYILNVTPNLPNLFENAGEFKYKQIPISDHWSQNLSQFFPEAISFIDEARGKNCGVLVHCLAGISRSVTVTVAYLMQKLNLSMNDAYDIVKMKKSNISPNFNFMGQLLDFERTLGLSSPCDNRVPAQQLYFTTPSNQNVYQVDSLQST
Alpha-2C adrenergic receptor (Homo sapiens), sequence (P18825 whole entry, looked up): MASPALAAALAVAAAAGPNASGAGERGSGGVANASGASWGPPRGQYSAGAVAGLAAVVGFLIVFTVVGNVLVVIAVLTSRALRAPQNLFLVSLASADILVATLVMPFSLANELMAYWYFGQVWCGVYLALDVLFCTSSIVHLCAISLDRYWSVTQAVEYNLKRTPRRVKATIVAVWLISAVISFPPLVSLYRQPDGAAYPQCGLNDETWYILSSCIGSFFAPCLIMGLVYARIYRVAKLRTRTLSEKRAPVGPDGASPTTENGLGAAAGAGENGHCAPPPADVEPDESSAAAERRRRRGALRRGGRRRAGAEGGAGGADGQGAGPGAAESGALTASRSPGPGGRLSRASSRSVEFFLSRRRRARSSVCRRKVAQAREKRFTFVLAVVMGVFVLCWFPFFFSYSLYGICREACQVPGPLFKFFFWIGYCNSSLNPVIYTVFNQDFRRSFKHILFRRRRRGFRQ

Consider `CNC(=O)CC(C(=O)O)c1ccc(OC(C)C)cc1` (stereo unspecified), for which the cell count in assay [1] was 649. Besides, the inhibition is -0.5% (inactive) in [1]; 21.1% (inactive) in assay [3]; -2.09% (inactive) in [5]; 2.81% (inactive) in assay [11]; 12.9% (inactive) in assay [12]; 19.4% (inactive) in [13]. Further, in [2], the inhibition of aggregation is 26.1% (inactive). Also, the nuclei count in assay [2] came to 89.4%; in [3], 125%. Also, the z-score is -0.892 in [4] (setting [14]), 0.826 in assay [4] (setting [15]) and 1.07 in assay [4] (setting [16]). For the same molecule, the fluorescence slope is -0.454 (inactive) in assay [6] and 0.00492 (inactive) in assay [9]. Besides, the NADPH fluorescence slope in [7] was -4e-05 (inactive). Moreover, in assay [8], the slope is 0.00593 (inactive). The outcome in assay [10] was inactive.
Regarding `O=C(CCCN1C(=O)c2ccccc2C1=O)N1CCC(c2ccccc2)C1` (stereo unspecified), the cell count in [1] was 452. The inhibition is -8.4% (inactive) in assay [1]; -109% (inactive) in [3]; -3.5% (inactive) in assay [5]; 10.2% (inactive) in assay [11]; 10.8% (inactive) in assay [12]; -11.3% (inactive) in assay [13]. Also, the inhibition of aggregation in assay [2] was -32.2% (inactive). Further, the nuclei count amounted to 61.9% in [2] and 123% in assay [3]. The z-score in assay [4] (setting [14]) is 1.18; in assay [4] (setting [15]), -1.65; in assay [4] (setting [16]) it was 0.457. For the same molecule, the fluorescence slope in assay [6] was -0.453 (inactive). Also, the NADPH fluorescence slope in [7] is -7.2e-05 (inactive). Moreover, in [8], the slope is 0.00674 (inactive).
Take `CCN(CC)C(=O)c1ccc(O)c(OC)c1`: in assay [1], the cell count amounted to 502. In addition, the inhibition in assay [1] was -11.1% (inactive); in assay [3], -54.9% (inactive); in assay [5], 8% (inactive); in assay [11] it was 4.81% (inactive) and 9.44% (inactive); in assay [12], -6.3% (inactive); in [13] it was 27.6% (inactive). The inhibition of aggregation in [2] is 8.7% (inactive). Besides, the results for the nuclei count in assay [2] and in assay [3] were 92.4% and 125%, respectively. For the same molecule, the z-score was 0.597 in assay [4] (setting [14]), 0.258 in [4] (setting [15]) and -0.513 in [4] (setting [16]). The fluorescence slope in assay [6] is -0.5 (inactive). The NADPH fluorescence slope in assay [7] was -7.4e-05 (inactive). In assay [8], the slope was 0.00537 (inactive).
Regarding `CC(C)C(=O)N1CCN(c2nc(-c3ccccc3)c3c(c2C#N)CCCC3)CC1`, in assay [1], the cell count is 615. For the same molecule, the inhibition in assay [1] is -2.8% (inactive); in assay [3] it was -17.1% (inactive); in assay [5], -7.67% (inactive); in assay [11], 5.67% (inactive); in [12], -7.38% (inactive); in assay [13] it was 17.9% (inactive). For the same molecule, the inhibition of aggregation in assay [2] was 0.5% (inactive). Besides, the nuclei count in [2] was found to be 89.1%; in assay [3] it was 122%. In addition, the results for the z-score in assay [4] (setting [14]), in assay [4] (setting [15]) and in assay [4] (setting [16]) were 0.333, 0.332 and -0.342, respectively. Further, the fluorescence slope is -0.377 (inactive) in assay [6] and 0.00499 (inactive) in assay [9]. Besides, in [7], the NADPH fluorescence slope was -9.2e-05 (inactive). Besides, the slope in assay [8] is 0.0045 (inactive). Further, the molecule was classed as inactive in assay [10].
Consider `COc1ccc(CNc2oc(COc3ccccc3Cl)nc2C#N)cc1`, for which, in assay [1], the cell count worked out at 436. Also, the inhibition in assay [1] was -2.2% (inactive); in assay [3] it was -70.3% (inactive); in assay [5], 3.5% (inactive); in assay [11], 31.6% (inactive); in assay [12] it was 7.08% (inactive); in assay [13], 6.46% (inactive). The inhibition of aggregation in assay [2] is 21.3% (inactive). The nuclei count is 81.6% in [2] and 126% in assay [3]. The figures for the z-score in [4] (setting [14]), in assay [4] (setting [15]) and in [4] (setting [16]) were -0.4, 0.197 and -0.0244, respectively. For the same molecule, the fluorescence slope in assay [6] is -0.551 (inactive); in assay [9], 0.0036 (inactive). In addition, the NADPH fluorescence slope in [7] was -9.3e-05 (inactive). Besides, the slope in assay [8] was 0.00797 (inactive).
On to `Cc1cc(NCC2CCCO2)n2c(nc3ccccc32)c1C#N` (stereo unspecified), for which the cell count in [1] was found to be 481. Moreover, the inhibition was -3.7% (inactive) in assay [1]; -9.7% (inactive) in assay [3]; 1.48% (inactive) in assay [5]; -17.8% (inactive) in assay [11]; 16.8% (inactive) in [12]; 15.3% (inactive) in assay [13]. The inhibition of aggregation in assay [2] was 16.3% (inactive). The nuclei count in assay [2] was found to be 95.7%; in assay [3], 113%. The results for the z-score in assay [4] (setting [14]), in [4] (setting [15]) and in [4] (setting [16]) were -1.71, 1 and 0.144, respectively. Besides, the fluorescence slope in assay [6] was -0.356 (inactive); in [9] it was 0.00588 (inactive). Also, in assay [7], the NADPH fluorescence slope was -1.1e-05 (inactive). Further, the slope in [8] was 0.00569 (inactive). In addition, in assay [10], the molecule was classed as inactive.
As to `CC(C)(C)c1ccc(O)c(N)c1`, the cell count in assay [1] was 646. Moreover, the inhibition in assay [1] is -5.1% (inactive); in [3], -65.2% (inactive); in assay [5] it was -3.95% (inactive); in assay [11] it was 15.7% (inactive); in assay [12] it was 8.96% (inactive); in assay [13] it was 18% (inactive). Besides, in [2], the inhibition of aggregation was 18.9% (inactive). Further, the nuclei count is 115% in [2] and 138% in [3]. Moreover, the z-score in assay [4] (setting [14]) is 0.287; in [4] (setting [15]), -1.2; in assay [4] (setting [16]) it was 0.0324. Further, the fluorescence slope in assay [6] is -0.526 (inactive); in assay [9], 0.00646 (inactive). Moreover, in assay [7], the NADPH fluorescence slope is -7e-05 (inactive). Also, in assay [8], the slope was 0.00563 (inactive). Also, the result in assay [10] was inactive.

The values are drawn from PubChem BioAssay.
